Here are results for eleven compounds from PubChem BioAssay (NCATS).

Experiment [1] in a line: Cell Viability - SH-SY5Y (AID 544; active = well fitted curve in the direction sought with a large enough effect; an effect the other way counts as inactive or inconclusive;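 note: cells exposed to compound for 40 hours; nearly all actives have a fitted effect of over 55% in size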; note: potency is the fitted concentration of half-maximal effect). The gist of the method: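 Quantitative HTS in SH-SY5Y neuroblastoma cells, 40 hr treatment at 37 °C, ATP content by luciferase luminescence; AC50 from Hill fits.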
A short description of experiment [2]: Cell Viability - LYMP1-002 - Assay at 40 hr (AID 994; active = well fitted curve in the direction sought with a large enough effect; an effect the other way counts as inactive or inconclusive; note: nearly all actives have a fitted effect of over 60% in size; note: potency is the fitted concentration of half-maximal effect). Put shortly:
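Concentration-dependent ATP loss after 40 hr treatment at 37 C defined toxicity; AC50 values were obtained by fitting the standard Hill equation.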

Experiment [3] addresses Glucocorticoid receptor (Homo sapiens) (UniProt P04150). In words: qHTS assay for small molecule agonists of glucocorticoid receptor signaling (AID 588532; active = well fitted curve in the direction sought with a large enough effect in the signal ratio, with a control signal flat; the % refers to the signal ratio;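 note: 100% = dexamethasone at 0.1 µM and 0% = DMSO only wells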). The note with it: HeLa MMTV-bla, beta-lactamase ratio, agonist, 18 h; stronger effect = higher value; percent of dexamethasone control, DMSO zero. Put shortly: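 Titration series, up to 92 uM, applied to GRE-bla HeLa cells for 18 h at 37 C. Detection by CCF4 FRET substrate after 2 h at RT.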
A general note: qHTS replaces the single test concentration by a dilution series.

Experiment [4] shares this target. In words: qHTS assay for small molecule antagonists of glucocorticoid receptor signaling (AID 588533; active = well fitted inhibition curve with a large enough effect in the signal ratio, with a control signal flat, not every such curve was filed as active; the % refers to the signal ratio;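 note: cells stimulated with 2 nM dexamethasone as agonist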; note: potency is the fitted concentration of half-maximal effect). Put shortly: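 Antagonist-mode qHTS: compound titrations added to GRE-bla HeLa cells, then dexamethasone 2 nM final; 18 h, 37 C. CCF4 FRET fluorescence normalized to dexamethasone and DMSO; IC50 from Hill fit.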
The nature of experiment [5]: qHTS assay for small molecule antagonists of peroxisome proliferator-activated receptor delta signaling (AID 588535; active = well fitted inhibition curve with a large enough effect in the signal ratio, with a control signal flat, not every such curve was filed as active; the % refers to the signal ratio; note: potency is the fitted concentration of half-maximal effect;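 for max response: cells co-treated with a PPAR-delta agonist as stimulator during compound exposure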). The note with it: HEK293T PPARd-UAS-bla, beta-lactamase FRET ratio, 18 h; 460 nm channel. The gist of the method: (§1)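 Compounds tested in titration on PPAR-delta-UAS-bla HEK293T cells grown in charcoal/dextran-stripped serum (2%); beta-lactamase activity read via CCF4 emission at 460 and 530 nm.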

The target of experiment [6] is Peroxisome proliferator-activated receptor delta (Homo sapiens) (UniProt Q03181). The description is as above. The gist of the method:
as §1

Experiment [7] deals with Vitamin D3 receptor (Homo sapiens) (UniProt P11473). Description: qHTS assay for small molecule agonists of vitamin D receptor signaling (AID 588543).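 Note: 0% = DMSO basal and 100% = reference agonist control.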 The gist of the method:
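Reporter cells (HEK293T, VDR-UAS-bla) were seeded in medium with 2% charcoal-stripped serum and incubated 5 h, then compounds in concentration series were added for 16 h at 37 °C. Stimulation was scaled between DMSO basal and 50 nM 1α,25-dihydroxyvitamin D3.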

The nature of experiment [8]: qHTS assay for small molecule agonists of the antioxidant response element (ARE) signaling pathway (AID 651741; active = well fitted activation curve with a large enough effect in the signal ratio; the % refers to the signal ratio; note: potency is the fitted concentration of half-maximal effect; for activation: % of control where 0% means no effect). Put shortly: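 Beta-lactamase reporter expression driven by the antioxidant response element in HepG2 cells was detected by fluorescence with LiveBLAzer B/G FRET substrate (2 h, room temperature) following 16 h compound treatment at 37 C.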
Experiment [9] deals with Nuclear receptor ROR-gamma (Homo sapiens) (UniProt P51449). In words: qHTS assay for small molecule antagonists of the retinoid-related orphan receptor gamma (ROR-gamma) signaling pathway (AID 651802; active = well fitted curve in the direction sought with a large enough effect; an effect the other way counts as inactive or inconclusive; note: nearly all actives have a fitted effect of over 60% in size; note: potency is the fitted concentration of half-maximal effect). The gist of the method: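 Doxycycline-induced reporter activity in engineered CHO cells (TET-inducible ROR, RORE-LUC) was measured by luminescence after 16hr compound exposure at 37C.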
Chain of Nuclear receptor ROR-gamma (Homo sapiens) (P51449 whole entry, looked up): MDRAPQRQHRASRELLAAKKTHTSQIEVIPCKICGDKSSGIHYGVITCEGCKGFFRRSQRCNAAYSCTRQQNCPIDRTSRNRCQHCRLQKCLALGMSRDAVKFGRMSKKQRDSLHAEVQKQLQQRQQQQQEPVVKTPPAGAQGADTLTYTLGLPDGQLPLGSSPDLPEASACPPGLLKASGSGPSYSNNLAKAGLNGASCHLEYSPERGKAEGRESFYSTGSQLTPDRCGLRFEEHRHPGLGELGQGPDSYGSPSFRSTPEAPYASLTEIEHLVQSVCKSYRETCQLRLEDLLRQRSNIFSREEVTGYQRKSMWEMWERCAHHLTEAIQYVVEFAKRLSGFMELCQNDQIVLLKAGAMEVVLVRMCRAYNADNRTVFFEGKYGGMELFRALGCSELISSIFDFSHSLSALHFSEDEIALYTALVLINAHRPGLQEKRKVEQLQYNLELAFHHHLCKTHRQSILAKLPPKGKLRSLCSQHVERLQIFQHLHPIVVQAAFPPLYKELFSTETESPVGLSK

The nature of experiment [10]: Cellular Toxicity (caspase-3) NIH 3T3 (AID 666; active = well fitted curve in the direction sought with a large enough effect; an effect the other way counts as inactive or inconclusive;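 note: caspase signal read after 16 h compound exposure; 0% = DMSO basal and 100% = 100 µM tamoxifen stimulation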). Put shortly:
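Activity: caspase-3/7 induction, NIH 3T3 cells, 16 hr treatment at 37°C, luminescent Caspase-Glo detection; AC50 via Hill equation.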

For experiment [11], the target named is Estrogen receptor (Homo sapiens) (UniProt P03372). In words: qHTS assay for small molecule agonists of estrogen receptor alpha signaling (AID 588514).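 Note: 0% = vehicle only and 100% = reference agonist; nearly all actives have a fitted effect of over 70% in size.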 The gist of the method: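 Fluorescence from CCF4 cleavage reports ER-alpha-driven beta-lactamase expression in HEK 293 cells treated 18 hrs at 37 C. Data normalized to 17-beta-estradiol (20 nM) and DMSO, fitted to Hill equation.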
Chain of Estrogen receptor (Homo sapiens) (P03372 whole entry, looked up): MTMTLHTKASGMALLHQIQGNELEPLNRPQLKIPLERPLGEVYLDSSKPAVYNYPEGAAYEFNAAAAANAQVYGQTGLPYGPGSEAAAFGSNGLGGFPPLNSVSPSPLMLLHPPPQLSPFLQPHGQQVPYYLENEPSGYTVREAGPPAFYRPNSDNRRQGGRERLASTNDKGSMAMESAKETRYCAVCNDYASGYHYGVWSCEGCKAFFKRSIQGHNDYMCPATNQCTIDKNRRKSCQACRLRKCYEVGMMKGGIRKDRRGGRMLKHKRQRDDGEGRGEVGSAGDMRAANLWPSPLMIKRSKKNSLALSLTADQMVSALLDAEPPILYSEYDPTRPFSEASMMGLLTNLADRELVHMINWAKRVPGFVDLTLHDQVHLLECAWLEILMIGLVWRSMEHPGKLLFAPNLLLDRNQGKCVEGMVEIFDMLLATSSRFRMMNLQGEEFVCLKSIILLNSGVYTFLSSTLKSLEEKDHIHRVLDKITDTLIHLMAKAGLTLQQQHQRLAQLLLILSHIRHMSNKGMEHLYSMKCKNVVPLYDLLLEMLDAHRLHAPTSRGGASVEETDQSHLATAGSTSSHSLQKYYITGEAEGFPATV

The target of experiment [12] is Bile acid receptor (Homo sapiens) (UniProt Q96RI1). Description: qHTS assay for small molecule antagonists of farnesoid X receptor signaling (AID 588526). Note: % is set by controls: 0 for no effect and ±100 for the full control effect. The gist of the method:
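Concentration-response titrations were fitted to the Hill equation for half-maximal inhibition and maximal response, with data normalised to 50 uM chenodeoxycholic acid and DMSO control wells. Cells: FXR-UAS-bla HEK293T, dialyzed FBS.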

For experiment [13], the target named is Peroxisome proliferator-activated receptor gamma (Homo sapiens) (UniProt P37231). Description: qHTS assay for small molecule antagonists of peroxisome proliferator-activated receptor gamma signaling (AID 588537; active = well fitted inhibition curve with a large enough effect in the signal ratio, with a control signal flat, not every such curve was filed as active; the % refers to the signal ratio;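 note: reporter cells co-stimulated with 50 nM rosiglitazone agonist during compound treatment; % of control where 0% means no effect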). Put shortly: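 HEK293 cells, PPAR-gamma-UAS-bla, 3000/well. Pre-incubation 6-6.5 h, 37 C. Compound titration with rosiglitazone 50 nM final, 16 h. CCF4 dye, 2 h RT, dual-emission fluorescence.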
Chain of Peroxisome proliferator-activated receptor gamma (Homo sapiens) (P37231 whole entry, looked up): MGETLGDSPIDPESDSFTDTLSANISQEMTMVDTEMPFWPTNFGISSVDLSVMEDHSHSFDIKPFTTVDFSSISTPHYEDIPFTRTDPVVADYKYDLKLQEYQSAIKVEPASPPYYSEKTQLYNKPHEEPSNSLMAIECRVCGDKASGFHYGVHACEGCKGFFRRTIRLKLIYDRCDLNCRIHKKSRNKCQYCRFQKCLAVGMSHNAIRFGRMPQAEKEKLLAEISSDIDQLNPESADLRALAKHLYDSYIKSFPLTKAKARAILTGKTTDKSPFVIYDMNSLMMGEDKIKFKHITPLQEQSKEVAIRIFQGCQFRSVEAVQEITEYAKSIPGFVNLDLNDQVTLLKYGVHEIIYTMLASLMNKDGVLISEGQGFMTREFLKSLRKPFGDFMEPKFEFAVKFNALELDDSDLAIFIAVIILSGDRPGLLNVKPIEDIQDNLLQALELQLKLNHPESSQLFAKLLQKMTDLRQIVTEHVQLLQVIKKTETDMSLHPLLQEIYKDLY

The target of experiment [14] is Vitamin D3 receptor (Homo sapiens) (UniProt P11473). Description: qHTS assay for small molecule antagonists of vitamin D receptor signaling (AID 588541).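 Note: receptor activated by calcitriol during compound treatment; series mostly up to about 77 µM; % is set by controls: 0 for no effect and ±100 for the full control effect.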 The gist of the method: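 VDR-UAS-bla HEK293T cells (2000/well, 2% charcoal-stripped FBS) were treated with titrated compounds plus 1-alpha,25-dihydroxyvitamin D3 (50 nM or 3 nM final) for 16 h at 37 C. CCF4 beta-lactamase fluorescence was read; Hill fits gave IC50.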
Chain of Vitamin D3 receptor (Homo sapiens) (P11473 whole entry, looked up): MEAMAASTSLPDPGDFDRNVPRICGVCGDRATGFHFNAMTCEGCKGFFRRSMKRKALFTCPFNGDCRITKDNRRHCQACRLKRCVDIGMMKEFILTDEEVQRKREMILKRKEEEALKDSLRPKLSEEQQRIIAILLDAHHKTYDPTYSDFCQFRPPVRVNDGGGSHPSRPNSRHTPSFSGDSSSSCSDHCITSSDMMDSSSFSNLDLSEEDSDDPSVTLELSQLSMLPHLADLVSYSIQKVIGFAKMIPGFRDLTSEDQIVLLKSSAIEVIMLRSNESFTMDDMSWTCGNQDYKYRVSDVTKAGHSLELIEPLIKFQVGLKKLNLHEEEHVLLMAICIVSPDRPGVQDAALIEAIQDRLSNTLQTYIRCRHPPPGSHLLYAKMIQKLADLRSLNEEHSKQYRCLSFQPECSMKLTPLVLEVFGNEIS

Experiment [15] addresses Retinoic acid receptor RXR-alpha (Homo sapiens) (UniProt P19793). In words: qHTS assay for small molecule antagonists of retinoid X receptor alpha signaling (AID 588546; active = well fitted inhibition curve with a large enough effect in the signal ratio, with a control signal flat, not every such curve was filed as active; the % refers to the signal ratio;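 note: cells stimulated with 9-cis-retinoic acid as agonist; % is set by controls: 0 for no effect and ±100 for the full control effect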). As to conditions: HEK293T RXRa-UAS-bla, beta-lactamase ratio, antagonist mode. Put shortly:
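Beta-lactamase reporter inhibition, read as CCF4 fluorescence ratio (ex 405, em 460/530 nm) after 2 h at RT. HEK293T UAS-bla cells, 2500/well, were stimulated with 9-cis-RA at 500 or 100 nM final alongside test compound for 18 h at 37 C.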

Experiment [16] in a line: qHTS assay for small molecule activators of the nuclear factor-kappa B (NF-kB) signaling pathway (AID 651749; active = well fitted activation curve with a large enough effect in the signal ratio; the % refers to the signal ratio; note: series mostly up to about 77 µM; % of control where 0% means no effect). As to conditions: NF-kB-bla ME-180 cells, beta-lactamase FRET ratio, 16 h; stronger effect = higher value. Put shortly: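 Beta-lactamase reporter expression, controlled by NF-kB response elements in ME-180 cells, was quantified fluorometrically via FRET disruption; cells at 2,000/well had been incubated with 23 nL test compound for 16 hr.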

The nature of experiment [17]: qHTS assay to identify small molecules that stimulate interleukin-8 (IL-8) secretion (AID 651758; active = well fitted activation curve with a large enough effect in the signal ratio; the % refers to the signal ratio; note: 0% is about no effect). The gist of the method:
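Quantitative HTS in THP-1 monocytic cells at 2000 cells per well, with 16 hrs compound incubation at 37 C. IL-8 in the medium was then quantified by HTRF immunoassay, read after 1-3 hrs at room temperature.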

Experiment [18] in a line: Cell Viability - LYMP2-021 (AID 974; active = well fitted curve in the direction sought with a large enough effect; an effect the other way counts as inactive or inconclusive;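 note: compound exposure lasts 24 hours at 37 °C; % is set by controls: 0 for no effect and ±100 for the full control effect; nearly all actives have a fitted effect of over 55% in size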). The gist of the method: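 In qHTS format, compounds are tested against 2500 lymphoblastoid cells per well for 24 h; viable cell number is inferred from ATP-driven luciferase light, and Hill-equation fitting yields AC50 values.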
The nature of experiment [19]: Cell Viability - LYMP2-015 (AID 971; active = well fitted curve in the direction sought with a large enough effect; an effect the other way counts as inactive or inconclusive;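 note: 0% = DMSO only and full effect = 92 µM tetraoctylammonium bromide; nearly all actives have a fitted effect of over 55% in size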). The gist of the method: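 AC50 values reflect Hill-model fits of ATP-based luminescence (CellTiter-Glo) from a human lymphoblastoid line, 2500 cells/well, treated 24 hr at 37 C.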
A short description of experiment [20]: qHTS assay for cell viability of the p53RE-bla HCT-116 cell line (AID 743292; active = well fitted curve in the direction sought with a large enough effect; an effect the other way counts as inactive or inconclusive; note: % is set by controls: 0 for no effect and ±100 for the full control effect; nearly all actives have a fitted effect of over 55% in size). The gist of the method:
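Readout: CellTiter-Glo luminescence after 30 min RT. Treatment: compounds in DMSO, 16 h, 37 C. Cells: CellSensor p53RE-bla HCT-116, 4,000/well, preincubated 5 h.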

“And” between values parts separate entries of the source, which are not always exact repeats. Identical values can stand only once. Results filed as inconclusive are left out. The source made the active and inactive calls. Unless noted, calls come from the whole dose curve.

Chain of Glucocorticoid receptor (Homo sapiens) (P04150 whole entry, looked up): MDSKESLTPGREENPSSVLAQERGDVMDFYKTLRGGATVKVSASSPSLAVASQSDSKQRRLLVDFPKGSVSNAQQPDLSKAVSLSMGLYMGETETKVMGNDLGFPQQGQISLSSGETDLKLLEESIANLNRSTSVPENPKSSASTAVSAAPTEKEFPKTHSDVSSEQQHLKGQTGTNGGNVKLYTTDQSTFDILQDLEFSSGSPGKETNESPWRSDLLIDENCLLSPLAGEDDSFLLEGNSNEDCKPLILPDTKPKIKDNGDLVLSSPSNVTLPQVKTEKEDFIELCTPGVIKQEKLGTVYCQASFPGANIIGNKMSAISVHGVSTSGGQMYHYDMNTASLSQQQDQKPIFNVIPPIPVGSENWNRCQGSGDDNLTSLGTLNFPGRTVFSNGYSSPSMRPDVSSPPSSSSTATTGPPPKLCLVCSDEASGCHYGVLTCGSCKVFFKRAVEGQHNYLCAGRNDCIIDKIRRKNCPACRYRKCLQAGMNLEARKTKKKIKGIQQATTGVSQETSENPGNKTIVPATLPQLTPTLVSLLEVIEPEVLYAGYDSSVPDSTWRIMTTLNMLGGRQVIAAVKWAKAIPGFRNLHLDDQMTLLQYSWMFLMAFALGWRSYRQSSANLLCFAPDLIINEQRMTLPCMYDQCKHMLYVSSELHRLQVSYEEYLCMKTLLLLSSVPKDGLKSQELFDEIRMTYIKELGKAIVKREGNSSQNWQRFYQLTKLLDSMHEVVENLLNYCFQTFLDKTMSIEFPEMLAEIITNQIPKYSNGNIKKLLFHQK
Chain of Peroxisome proliferator-activated receptor delta (Homo sapiens) (Q03181 whole entry, looked up): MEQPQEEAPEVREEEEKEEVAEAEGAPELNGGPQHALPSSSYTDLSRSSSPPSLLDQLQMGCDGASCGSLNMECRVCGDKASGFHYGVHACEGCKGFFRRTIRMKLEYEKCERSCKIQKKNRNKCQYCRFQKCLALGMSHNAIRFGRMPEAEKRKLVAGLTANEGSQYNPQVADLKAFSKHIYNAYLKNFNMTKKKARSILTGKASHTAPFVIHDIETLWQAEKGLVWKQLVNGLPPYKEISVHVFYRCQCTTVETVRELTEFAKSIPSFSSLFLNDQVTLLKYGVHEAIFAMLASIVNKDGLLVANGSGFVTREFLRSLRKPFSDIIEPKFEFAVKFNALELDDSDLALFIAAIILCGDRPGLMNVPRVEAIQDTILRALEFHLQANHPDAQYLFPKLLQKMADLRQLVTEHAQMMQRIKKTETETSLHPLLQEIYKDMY
Chain of Bile acid receptor (Homo sapiens) (Q96RI1 whole entry, looked up): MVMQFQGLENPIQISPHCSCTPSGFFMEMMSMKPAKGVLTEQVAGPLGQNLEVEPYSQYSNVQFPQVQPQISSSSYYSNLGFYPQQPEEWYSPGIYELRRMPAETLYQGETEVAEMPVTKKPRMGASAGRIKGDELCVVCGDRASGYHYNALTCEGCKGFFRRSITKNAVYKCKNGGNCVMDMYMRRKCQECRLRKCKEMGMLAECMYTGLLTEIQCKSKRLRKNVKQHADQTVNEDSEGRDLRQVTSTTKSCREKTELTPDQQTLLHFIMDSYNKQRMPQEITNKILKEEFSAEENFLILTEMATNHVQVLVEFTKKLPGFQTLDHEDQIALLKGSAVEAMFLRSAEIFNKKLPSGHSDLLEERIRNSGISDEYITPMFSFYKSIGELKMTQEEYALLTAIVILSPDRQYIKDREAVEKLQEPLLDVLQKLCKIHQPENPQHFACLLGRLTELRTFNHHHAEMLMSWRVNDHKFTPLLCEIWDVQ
Chain of Retinoic acid receptor RXR-alpha (Homo sapiens) (P19793 whole entry, looked up): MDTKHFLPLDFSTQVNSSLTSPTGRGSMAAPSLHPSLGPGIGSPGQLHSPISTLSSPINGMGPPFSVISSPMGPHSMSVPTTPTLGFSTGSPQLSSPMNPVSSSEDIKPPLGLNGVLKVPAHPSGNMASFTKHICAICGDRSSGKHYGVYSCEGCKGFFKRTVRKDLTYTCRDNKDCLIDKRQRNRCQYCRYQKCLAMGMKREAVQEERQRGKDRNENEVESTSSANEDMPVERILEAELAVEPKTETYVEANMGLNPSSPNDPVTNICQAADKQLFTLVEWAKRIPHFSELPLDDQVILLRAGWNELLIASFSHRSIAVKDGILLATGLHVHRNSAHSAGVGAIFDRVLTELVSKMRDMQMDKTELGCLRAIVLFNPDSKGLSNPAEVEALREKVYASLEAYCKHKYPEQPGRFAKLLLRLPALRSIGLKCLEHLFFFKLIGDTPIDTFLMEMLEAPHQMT

Turning to `C=CC(=O)OCCOCCOCCOCCOC(=O)C=C`, the Potency in experiment [1] is 7.94 µM (active) and 12.6 µM (active); in [2], 20 µM (active) and 25.1 µM (active); in [4], 39.8 µM (active); in experiment [6] it was 28.2 µM (active); in experiment [8], 42.2 µM (active) and 37.6 µM (active); in experiment [9] it was 11.9 µM (active) and 21.1 µM (active). Moreover, the activation in experiment [3] is -5.18% (inactive). Also, in experiment [5], the max response was -103%. Moreover, in [7], the compound was classed as inactive.

For the compound `O=C(O)CC(C(=O)O)C(CC(=O)O)C(=O)O` (centres undefined), the compound was classed as inactive in [10], in experiment [12], in experiment [13], in experiment [14] and in [7]. The Potency entry in experiment [2], in experiment [11], in [4], in experiment [6], in experiment [8] and in experiment [17] was “inactive” in each case. For the same compound, the activation in experiment [3] is -3.1% (inactive) and -3.88% (inactive); in experiment [16], -0.643% (inactive) and 0.457% (inactive). In addition, the max response in experiment [5] was 5.81%; in experiment [15], -2.56% (inactive) and -11.2% (inactive).

On to `Cc1ccccc1C`, for which the Potency result in experiment [1], in experiment [18], in experiment [11], in experiment [4], in [6] and in [8] was “inactive” in each case. Also, the Potency result in [9] is “inactive”. The activation in [3] was -7.63% (inactive) and -0.245% (inactive); in experiment [16], -0.0827% (inactive) and -0.301% (inactive). For the same compound, the max response in experiment [5] was -3.07% and -4.26%. Also, the compound was called inactive in experiment [14] and in experiment [7].

Consider `c1ccc2c(c1)c1cccc3ccc4cccc2c4c31`, for which the compound was called inactive in experiment [10], in experiment [12] and in experiment [14]. Also, the Potency result in experiment [18], in experiment [11], in experiment [4], in experiment [6] and in experiment [9] was “inactive” each time. In addition, the activation in experiment [3] was 2.22% (inactive) and -5.73% (inactive); in experiment [16] it was 2.08% (inactive) and 3.95% (inactive). Besides, the max response in experiment [5] was 25.2% and 42.4%.

On to `Cc1ccc([N+](=O)[O-])c(C)c1`, for which the Potency entry in experiment [19], in [18], in experiment [11], in experiment [4], in [6] and in experiment [8] was “inactive” in each case. For the same compound, the Potency entry in experiment [17] and in experiment [9] was “inactive” in each case. Further, the call in [12], in experiment [13], in experiment [14] and in experiment [7] was inactive. Further, in [3], the activation is -4.65% (inactive) and 0.746% (inactive). In addition, the max response in experiment [5] is -27.9% and -14.4%.

Take `CN(C)C=O`: the Potency entry in experiment [18], in [11], in [8], in [17] and in experiment [9] was “inactive” in each case. For the same compound, the result in experiment [12] and in experiment [13] was inactive. Further, the max response in experiment [15] is 8.45% (inactive) and -9.56% (inactive). Moreover, in experiment [16], the activation was 0.506% (inactive) and -0.104% (inactive) and -1.7% (inactive).

Turning to `C=Cc1ccccc1Cl`, the Potency entry in experiment [19], in [11], in experiment [4], in experiment [6], in [8] and in experiment [17] was “inactive” each time. In experiment [9], the Potency entry was “inactive”. The result in [12], in experiment [14] and in [7] was inactive. Also, the activation is -0.22% (inactive) in experiment [3] and -1.19% (inactive) in [16]. Also, in experiment [5], the max response was -3.33%.

For `OCCNCCO`, the Potency entry in experiment [18], in experiment [11], in [4] and in [6] was “inactive” throughout. The activation in [3] was -6.89% (inactive) and -4.55% (inactive). Further, the max response in experiment [5] was 0.125% and 53.2%. Moreover, the compound was called inactive in [14] and in experiment [7].

Regarding `O=C(O)c1ccc(O)cc1O`, the compound was called inactive in [10], in experiment [12], in experiment [13], in [14] and in [7]. The Potency result in [19], in experiment [18], in [4], in experiment [6], in experiment [8] and in [17] was “inactive” each time. Further, in experiment [9], the Potency result was “inactive”. Further, the activation in [3] was 0.41% (inactive) and -0.627% (inactive); in experiment [16] it was 0.834% (inactive) and -0.343% (inactive). Further, the max response in [5] was 43.1%; in experiment [15], 1.87% (inactive).

As for `O=NO`, the Potency result in [2], in experiment [6], in experiment [17] and in experiment [20] was “inactive” in each case. Further, the max response in [5] was 3.13% and -3.55%; in experiment [15], 16.8% (inactive) and -9.55% (inactive). The outcome in experiment [13], in [14] and in experiment [7] was inactive. Besides, the activation in experiment [16] was -0.475% (inactive) and 1.4% (inactive).

As to `Cc1c(N=C=O)cccc1N=C=O`, the result in experiment [10], in experiment [13], in [14] and in experiment [7] was inactive. For the same compound, the Potency result in [18], in experiment [11], in experiment [4], in [8] and in experiment [9] was “inactive” throughout. Moreover, the activation was -8.06% (inactive) and -0.129% (inactive) in experiment [3]; -0.751% (inactive) and -0.0469% (inactive) in [16]. Further, the max response in [15] is 6.11% (inactive) and -21.4% (inactive).
